NPR1 activator: GC-A stimulated cGMP production enhancers – HEK293 GC-A cells, cGMP TR-FRET, EC30 ANP, primary screen; Atrial natriuretic peptide receptor 1 (Homo sapiens), P16066; 0% at EC30 ANP, 100% saturating ANP; activation, % at 10 µM; actives 0.14% (n = 370,000); AID 1671463, 2021; in the data active = activation above about 40%
ADAM10 inh: human ADAM10 inhibitors, primary screen, biochemical, QFRET, HTS; inhibition, % at 7 µM; AID 720582, 2013; recombinant ADAM10, EDANS/DABCYL FRET peptide cleavage, 3 h; Disintegrin and metalloproteinase domain-containing protein 10 (Homo sapiens), O14672; actives 0.62% (n = 370,000);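 active = inhibition above a per-campaign cutoff equal to the mean of compounds falling between control-based bounds plus 3 SD, cut at about 20% in these data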
NPR2 activator: human GC-B receptor activators, primary screen, HEK293 GC-B cells, cGMP TR-FRET, EC30 CNP; Atrial natriuretic peptide receptor 2 (Homo sapiens), P20594; 0% at EC30 CNP, 100% saturating CNP; actives 0.11% (n = 370,000); activation, % at 10 µM;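 active = activation at 10 µM reaching about 35% in either raw or pattern-adjusted values, limit read from the data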
ADAM17 inh: ADAM17 inhibitors, primary screen, biochemical, QFRET; inhibition, % at 6.95 µM; recombinant ADAM17, EDANS/DABCYL FRET peptide cleavage; actives 0.83% (n = 370,000);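 active = inhibition above the mean of compounds lying between control limits plus 3 SD, set per campaign, cut at about 8.5% in these data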
Target sequence (P78536 215-824 limits assumed): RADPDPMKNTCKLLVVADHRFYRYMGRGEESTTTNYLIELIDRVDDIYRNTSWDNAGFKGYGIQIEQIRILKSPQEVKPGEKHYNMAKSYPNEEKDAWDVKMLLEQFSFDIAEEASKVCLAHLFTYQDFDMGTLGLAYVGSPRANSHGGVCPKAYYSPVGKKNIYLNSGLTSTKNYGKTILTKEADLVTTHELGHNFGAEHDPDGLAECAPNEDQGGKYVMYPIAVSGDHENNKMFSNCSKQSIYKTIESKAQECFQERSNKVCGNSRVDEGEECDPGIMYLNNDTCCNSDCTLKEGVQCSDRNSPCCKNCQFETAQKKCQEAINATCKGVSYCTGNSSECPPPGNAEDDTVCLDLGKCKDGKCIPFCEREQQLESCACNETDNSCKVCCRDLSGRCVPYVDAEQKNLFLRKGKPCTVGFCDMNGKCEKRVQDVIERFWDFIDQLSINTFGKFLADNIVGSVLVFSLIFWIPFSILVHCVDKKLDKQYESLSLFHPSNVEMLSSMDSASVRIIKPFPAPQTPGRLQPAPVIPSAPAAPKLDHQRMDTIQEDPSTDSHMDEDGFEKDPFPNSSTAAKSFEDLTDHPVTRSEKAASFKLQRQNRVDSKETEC
ADAM10 counter: ADAM10 inhibitors, counter-screen for ADAM17 exosite inhibitor project, biochemical, FRET, human ADAM10; shares compounds with ADAM17 inh; recombinant ADAM10, EDANS/DABCYL FRET peptide cleavage, 3 h; inhibition, % at 6.95 µM; actives 47% (n = 2,900); AID 743256, 2014;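 active = mean inhibition over the triplicate runs exceeds the activity threshold set in the earlier primary screen, cut at about 20% in these data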
ADAM17 confirm: ADAM17 inhibitors, hit retest, confirmation, biochemical, QFRET peptide cleavage | shares compounds with ADAM17 inh | recombinant ADAM17, EDANS/DABCYL QFRET peptide cleavage | inhibition, % at 6.95 µM | actives 65% (n = 2,900) | AID 743257, 2014;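 active = mean inhibition across replicates above the hit cutoff set in the primary screen, cut at about 8.5% in these data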
A number is an active result; n = inactive; x = not tested or not shown. Hits are enriched below; roughly 1.3% of the tested compounds scored in any of these assays.

SMILES | NPR1 activator | ADAM10 inh | NPR2 activator | ADAM17 inh | ADAM10 counter | ADAM17 confirm
Cc1ccc(NC(=O)c2cc(S(=O)(=O)NCC3CCCO3)ccc2F)cc1 (centres undefined) | n | n | n | n | x | x
O=S1(=O)CCN(Cc2ccc(Cl)cc2)CC1 | n | n | n | 9.2 | n | n
O=C(Cc1cccs1)Nc1nc(-c2ccc(F)cc2F)cs1 | n | n | n | 14.1 | n | 10.7
Cc1oc2ccc(O)cc2c1C(=O)c1ccc(F)cc1 | n | n | n | n | x | x
CCCCCC[C@@H](CN(CCCC)S(C)(=O)=O)c1ccccc1 | n | n | n | 55.0 | n | n
COc1ccc(C)cc1NC(=O)CSc1nnc(COc2ccc(C)cc2)n1Cc1ccco1 | n | n | n | 10.8 | 25.9 | 14.7
CCN(CC)S(=O)(=O)c1cccc(C(=O)Nc2cccc(C)c2)c1 | n | n | n | n | x | x
CCOC(=O)C1=CN(Cc2cccc(F)c2)S(=O)(=O)NC1c1ccc2ccccc2c1 (centres undefined) | n | n | n | 9.8 | n | 11.3
Cc1c(Cl)cccc1NC(=O)CSc1nc(=O)n(CCCN2CCOCC2)c2c1CCC2 | n | n | n | n | x | x
CN(C)/C=C/C(=O)c1ccc([N+](=O)[O-])c(CS(=O)(=O)c2ccccc2)c1 | n | n | n | 9.3 | n | 8.7
COc1ccc(/C=C/C(=O)N2CCN(C)CC2)cc1OC | n | n | n | n | x | x
COc1ccc(Cl)cc1NC(=S)NCCC(c1ccccc1)c1ccccc1 | n | n | n | 9.8 | 19.8 | n
Cc1ccc(N(CC(=O)Nc2cc(Cl)ccc2Oc2ccccc2)S(C)(=O)=O)c(C)c1 | n | n | n | 13.5 | 40.7 | 21.8
CCOc1ncccc1C(=O)N(C)CC(=O)Nc1ccc(C)cc1 | n | n | n | n | x | x
COc1cccc(NC(=O)c2cccc(S(=O)(=O)N3CCN(Cc4ccccc4)CC3)c2)c1 | n | n | n | n | x | x
O=S(=O)(NCCC(c1ccc(F)cc1)c1ccco1)c1ccccc1 (centres undefined) | n | n | n | 12.7 | n | 11.0
Cc1cccnc1CNC(=O)C1(C)CCCN1CC(C)C (centres undefined) | n | n | n | n | x | x
N#CCCn1cc(/C=N/NC(N)=S)c(-c2ccccc2)n1 | n | n | n | n | x | x
Cc1ccccc1N/N=C/c1sc(=O)n(Cc2cccc(C(=O)O)c2)c1Cl | n | n | n | n | x | x
CCCCC1CCC(C(=O)N(CCOC)c2c(N)n(CC(C)C)c(=O)[nH]c2=O)CC1 (centres undefined) | n | n | n | 9.3 | n | n
O=S(=O)(Nc1ccc2c(c1)OCCO2)c1ccc(F)c(F)c1 | n | n | n | n | x | x
CC(=O)Nc1cccc(NC(=O)c2cccc(S(=O)(=O)N3CCN(Cc4ccccc4)CC3)c2)c1 | n | n | n | 20.0 | n | 11.9
COC(=O)c1nn(-c2ccccc2)c(Sc2ccc(Br)cc2)c1/C=N/O | n | n | n | 11 | n | n
Cc1ccc(NC(=O)CN2C(=O)NC(Cc3c[nH]c4ccccc34)C2=O)cc1S(=O)(=O)N1CCCCC1 (centres undefined) | n | n | n | 10.6 | 22.4 | 14.1
CCC/C=C/c1ccc(CN2C(CC(C)C)C(=O)N(Cc3cn(CCC4OCCO4)nn3)CCS2(=O)=O)cc1 (centres undefined) | n | n | n | n | x | x
SMILES | NPR1 activator | ADAM10 inh | NPR2 activator | ADAM17 inh | ADAM10 counter | ADAM17 confirm
Cc1ccccc1NC(=O)c1cc(C(=O)c2cc(Cl)ccc2O)cn(-c2ccccc2C)c1=O | n | n | n | 9.7 | n | n
COc1cc2c(cc1OC)C(c1cc(C)ccc1C)CC(=O)N2 (centres undefined) | n | n | n | n | x | x
CC(=O)c1ccccc1OCC(O)CN1CCN(C(c2ccccc2)c2ccccc2)CC1 (centres undefined) | n | n | n | 11.2 | n | n
CO/N=C/c1ccc(Sc2ccc(C)cc2)c([N+](=O)[O-])c1 | n | n | n | n | x | x
CCOC(=O)C1(CC2CCCCO2)CCN(C(=O)Nc2cccc(SC)c2)CC1 (centres undefined) | n | n | n | 9.2 | n | n
CN(C)S(=O)(=O)c1cc([N+](=O)[O-])ccc1N1CCCCCC1 | n | n | n | 10.3 | n | 10.7
CCCC1(CC)C(=O)NC(=O)N=C1N (centres undefined) | n | n | n | n | x | x
CS(=O)(=O)Nc1ccccc1C(=O)NCCSc1ccc(Cl)cc1 | n | n | n | n | x | x
CCCCNS(=O)(=O)c1ccc2nc(SCC(=O)c3ccc(C#N)cc3)[nH]c2c1 | n | n | n | n | x | x
COc1cc(NC(=O)CSc2nc3[nH]c(=O)cc(O)c3s2)cc(OC)c1OC | n | n | n | n | x | x
CCN1C(=O)C(CC(=O)Nc2ccc(Br)cc2)N(CCCc2ccccc2)C1=S (centres undefined) | n | n | n | 9.0 | 35.0 | 19.7
CCN(CC(=O)Nc1cccc(OC)c1)CC(=O)Nc1ccccc1C | n | n | n | n | x | x
Cc1nc(C(=O)Nc2ccc(Cl)cc2)sc1C1(C)CC(c2cccc([N+](=O)[O-])c2)=NO1 (centres undefined) | n | n | n | n | x | x
CC1=C(C(=O)N2CCOCC2)CC(CC(=O)NCc2cccc3ccccc23)C(=O)N1Cc1ccc(C(C)(C)C)cc1 (centres undefined) | n | n | n | 9.0 | n | n
COc1ccc(CNC(=O)C(=O)NCC2OCCCN2S(=O)(=O)c2cccs2)cc1 (centres undefined) | n | n | n | n | x | x
O=C(O)c1cccc(NS(=O)(=O)c2cccc(C(=O)Nc3ccccc3[N+](=O)[O-])c2)c1 | n | n | n | n | x | x
CO/N=C/NC(=O)NOCc1ncc(C(F)(F)F)cc1Cl | n | n | n | n | x | x
COc1cc(/C=C/C(=O)OCC(=O)c2c[nH]c3ccccc23)ccc1OC(F)F | n | n | n | 9.4 | 21 | 18
Cc1ccc(CNC(=O)C(=O)NCCC2CCCCN2S(=O)(=O)c2ccc(C)cc2)cc1 (centres undefined) | n | n | n | 13.1 | n | n
Cc1ccc(N(CC(=O)Nc2cc(Cl)ccc2Oc2ccccc2)S(C)(=O)=O)cc1C | n | n | n | n | x | x

Compound activity deposited in PubChem by several laboratories.
